Source: the supplement of paper PMC11865577
Structures can show the parent of a compound that is named as a salt.

Key:
Assay in all cases: normalised indicator fluorescence (fraction of RNA + indicator signal without compound); higher = less displacement of indicator (weaker competition)
Settings in all cases: compound concentration: 5 uM, 30 min
[1] = test system: hsa-mir-191 loop
In short: (§1)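 Values are ratios: indicator fluorescence, less a buffer-plus-indicator blank, over the RNA-plus-indicator signal with no compound, as the mean of two independent experiments. This displacement screen used TO-PRO-1 or TO-PRO-3 with RNA in 96-well plates, in 20 mM phosphate pH 7.0, 20 mM NaCl, 80 mM KCl. Compounds went in at about 5 uM final, and readings were taken after 30 min on an Infinite 200 PRO at 485 or 620 nm excitation.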

[2] = test system: hsa-mir-21 loop
In short: as §1

[3] = test system: hsa-mir-221 loop
In short: as §1

[4] = test system: hsa-mir-374a loop
In short: as §1

[5] = test system: hsa-mir-6850 loop
In short: as §1

[6] = indicator: TO-PRO-1 0.1 uM, RNA concentration: 0.1 uM
[7] = indicator: TO-PRO-3 0.5 uM, RNA concentration: 0.5 uM

SMILES | normalised indicator fluorescence [1, 6] | normalised indicator fluorescence [1, 7] | normalised indicator fluorescence [2, 6] | normalised indicator fluorescence [2, 7] | normalised indicator fluorescence [3, 6] | normalised indicator fluorescence [3, 7] | normalised indicator fluorescence [4, 6] | normalised indicator fluorescence [5, 6] | normalised indicator fluorescence [5, 7] | normalised indicator fluorescence [4, 7]
CC(C)c1cc(C(C)C)c(CC(=O)NS(=O)(=O)Oc2c(C(C)C)cccc2C(C)C)c(C(C)C)c1 [Avasimibe] | 1.05 | 1.12 | 0.952 | 1.08 | 1.05 | 1.03 | 1.08 | 0.985 | 0.948 | 
Cc1c(F)cc(C(=O)NC2CC2)cc1-c1ccc(C(=O)NCC(C)(C)C)cn1 [Losmapimod] | 0.997 | 1.02 | 0.887 | 1.04 | 1.07 | 1.08 | 1.06 | 0.95 | 1.06 | 1.13
O=c1ccc2ccc(O)c(O)c2o1 [Daphnetin] | 1.01 | 0.873 | 1.09 | 0.941 | 0.91 | 0.965 | 1.09 | 1.19 | 0.881 | 1.03
CO[C@@H]1[C@H](N(C)C(=O)c2ccccc2)C[C@H]2O[C@]1(C)n1c3ccccc3c3c4c(c5c6ccccc6n2c5c31)C(=O)NC4 [Midostaurin] | 1.16 | 1.04 | 1.09 | 1.06 | 1.18 | 0.972 |  | 1.02 | 1.02 | 1.43
Oc1ccc(OC2CCCCO2)cc1 (stereo not drawn) [Deoxyarbutin] | 1.11 | 1.06 | 1.03 | 1.06 | 1.03 | 1.1 | 1.03 | 0.979 | 1 | 1.13
Cn1cc(C2=C(c3cn(CCCSC(=N)N)c4ccccc34)C(=O)NC2=O)c2ccccc21 [Ro 31-8220 Mesylate] | 1.38 | 0.894 |  | 0.929 |  | 0.947 |  | 1.08 | 0.859 | 1.02
C[C@H]1Oc2cc(cnc2N)-c2c(nn(C)c2C#N)CN(C)C(=O)c2ccc(F)cc21 [Lorlatinib] | 0.997 | 1.03 | 1.05 | 1.03 | 0.999 | 1.02 | 1.08 | 1.14 | 1.05 | 1.26
CNc1ccc([N+](=O)[O-])c(Nc2ccc3[nH]ncc3c2)n1 | 0.903 | 0.996 | 0.899 | 1.02 | 0.959 | 1.15 | 1.1 | 0.93 | 0.929 | 1.35
O=c1cc(-c2ccc(O)c(-c3c(O)cc(O)c4c(=O)cc(-c5ccc(O)cc5)oc34)c2)oc2cc(O)cc(O)c12 [Amentoflavone] | 0.994 | 1.42 | 1.16 | 1.23 | 1.19 | 1.17 | 1.29 | 1.07 | 1.03 | 
NC(=O)N/N=C/c1ccc([N+](=O)[O-])o1 [Furacilin] | 1.06 | 1.02 | 0.909 | 1.06 | 1.14 | 1.03 | 1.15 | 0.927 | 1.04 | 1.16
O=C(COc1ccc(Cl)cc1)NC1CCC(NC(=O)COc2ccc(Cl)cc2)CC1 (stereo not drawn) | 1.03 | 1.04 | 0.954 | 1.03 | 1.05 | 1.01 | 1.07 | 0.894 | 1.05 | 1.08
CCNC(=O)c1noc(-c2cc(Cl)c(O)cc2O)c1-c1ccc(OC)cc1 | 1.05 | 1.04 | 1.06 | 1.06 | 1.06 | 0.964 | 1.1 | 1.03 | 1.05 | 1.17
CN(C)C[C@@H]1CCn2cc(c3ccccc32)C2=C(C(=O)NC2=O)c2cn(c3ccccc23)CCO1 [Ruboxistaurin hydrochloride] | 1.1 | 1.04 | 0.991 | 1.01 | 1 | 1.12 | 1.03 | 0.894 | 0.897 | 1.24
COC1=CC(=O)c2ccccc2C1=O [2-Methoxynaphthoquinone] | 1.01 | 1.03 | 0.993 | 1.05 | 1.06 | 1.06 | 1.14 | 0.946 | 1.07 | 1.19
CC(=O)CCCCn1c(=O)c2c(ncn2C)n(C)c1=O [Pentoxifylline] | 1.05 | 1.01 | 1.02 | 1.04 | 1.01 | 1.02 | 1.04 | 0.943 | 0.997 | 0.959
COC1=C2C[C@@H](C)C[C@H](OC)[C@H](O)[C@@H](C)/C=C(\C)[C@H](OC(N)=O)[C@@H](OC)/C=C\C=C(/C)C(=O)NC(=CC1=O)C2=O [Geldanamycin] | 1.09 | 1.08 | 1.04 | 1.05 | 1.04 | 1.09 | 1.11 | 1.09 | 1.02 | 1.31

SMILES | normalised indicator fluorescence [1, 6] | normalised indicator fluorescence [1, 7] | normalised indicator fluorescence [2, 6] | normalised indicator fluorescence [2, 7] | normalised indicator fluorescence [3, 6] | normalised indicator fluorescence [3, 7] | normalised indicator fluorescence [4, 6] | normalised indicator fluorescence [5, 6] | normalised indicator fluorescence [5, 7] | normalised indicator fluorescence [4, 7]
O=[N+]([O-])c1ccc(-c2nc(-c3ccc(F)cc3)c(-c3ccncc3)[nH]2)cc1 | 1.06 | 1.03 | 0.973 | 1.03 | 1.16 | 1.03 | 1.59 | 0.975 | 1.03 | 1.15
CC(C)OC(=O)CCC/C=C\C[C@@H]1[C@@H](CC[C@@H](O)CCc2ccccc2)[C@H](O)C[C@@H]1O [Latanoprost] | 1.01 | 1.03 | 0.985 | 0.978 | 1.01 | 1.05 | 1.01 | 1.06 | 1.04 | 1.06
COc1ccc(-c2nc(-c3cc(C(F)(F)F)cc(C(F)(F)F)c3)n(Cc3ccc(C(N)=O)cc3)c2-c2ccc(OC)cc2)cc1 [Apoptozole] | 0.992 | 1.01 | 1.01 | 1.03 | 1.05 | 1.21 | 1.06 | 0.966 | 0.976 | 1.36
CC(=O)O[C@H]1C[C@@]2(C)[C@@H](C[C@@H](O)[C@H]3[C@@]4(C)CC[C@@H](O)[C@@H](C)[C@@H]4CC[C@@]32C)/C1=C(\CCC=C(C)C)C(=O)O [Sodium fusidate] | 1.06 | 1.05 | 0.986 | 1.07 | 1.01 | 1.03 | 1.09 | 0.956 | 1.02 | 1.11
O=C1CCc2ccccc2C1 [Beta-Tetralone] | 1.04 | 1.06 | 1.05 | 1.04 | 1.04 | 1.06 | 1.07 | 0.996 | 1.08 | 1.02
O=C(Nc1ccc2[nH]nc(-c3ccncc3)c2c1)[C@@H]1CCN(CC(=O)N2CCN(c3ccc(-c4ncccn4)cc3)CC2)C1 | 1.05 | 1.02 | 1.02 | 1 | 1.04 | 1 | 1.09 | 0.931 | 0.89 | 1.16
Oc1cc(O)c2c(c1)O[C@H](c1ccc(O)c(O)c1)[C@@H](O)C2 [(+)-Catechin Hydrate] | 0.971 | 1.07 | 0.941 | 1.02 | 1.02 | 1.13 | 1.15 | 0.975 | 1.09 | 1.22
[I-].[K+] [Potassium iodide] | 1.06 | 1.08 | 1.11 | 1.03 | 1.08 | 1.03 | 1.21 | 1.07 | 1.07 | 1.05
C1CCN2C[C@@H]3C[C@@H](CN4CCCC[C@@H]34)[C@H]2C1 [(-)-Sparteine sulfate pentahydrate] | 0.913 | 1.02 | 0.863 | 1.2 | 1.09 | 1.06 | 1.14 | 0.921 | 1.05 | 1.14
CCCC(C(=O)OCCN(CC)CC)(c1ccccc1)c1ccccc1 [Proadifen hydrochloride] | 1.01 | 1.04 | 0.923 | 1 | 1.08 | 1.05 | 1.16 | 0.941 | 1.02 | 1.17
Cc1cc(C(C)(C)C)c(O)c(C(C)(C)C)c1 | 1.01 | 1.04 | 1.04 | 1 | 1.05 | 1.12 | 1.11 | 0.924 | 1.06 | 1.19
O=c1c(O)c(-c2cc(O)c(O)c(O)c2)oc2cc(O)cc(O)c12 [Myricetin] | 0.403 | 0.684 | 0.387 | 0.742 | 0.505 | 0.659 | 0.543 | 0.604 | 0.969 | 0.424
O=c1cc(-c2ccccc2)oc2cc(O)c(O)c(O)c12 [Baicalein] | 0.599 | 0.956 | 0.653 | 0.944 | 0.767 | 0.926 | 0.88 | 0.918 | 1.05 | 0.91
N#Cc1c(NC(=O)c2cccc3ccccc23)sc2c1CCCC2 | 1.04 | 0.988 | 1.02 | 1.01 | 0.919 | 1.02 |  | 1.08 | 1.02 | 0.983
CN(NC(=O)CC(=O)NN(C)C(=S)c1ccccc1)C(=S)c1ccccc1 [Elesclomol] | 1.05 | 1.03 | 1.06 | 1.03 | 1.04 | 0.964 | 1.09 | 1.02 | 1.02 | 1.18
C[C@@H]1O[C@@H](Oc2c(-c3cc(O)c(O)c(O)c3)oc3cc(O)cc(O)c3c2=O)[C@H](O)[C@H](O)[C@H]1O [Myricetrin] | 0.952 | 1.05 | 0.962 | 1.07 | 0.97 | 1.09 | 1.07 | 0.944 | 1.08 | 1.17
